Results reported in PubChem BioAssay (NCI).
About 83,000 compounds went through this panel and 20% of them were active in at least one assay; those are over-represented in the sample as a whole.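 Note: values are percent growth. 100 is the growth of untreated cells, values between 100 and 0 indicate rising inhibition; between -100 and 0 indicates cell death.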 Active and inactive are the calls of the source. Rule for the calls: active = growth percent below 10; inactive = the rest.

tested on: HL-60(TB) leukemia; experiment: NCI-60 one-dose screen, 48 h (100 = growth as untreated, 0 = no growth, -100 = all killed); settings: 10 µM unless noted

Row | Compound | growth
1 | COc1cc2c(/C=C3\C(=O)Nc4ccc(Br)cc43)c(Cl)n(C)c2cc1C | -13.1% (active)
2 | N/C(=N\O)c1ccncc1 | 102% (inactive)
3 | C#CCOc1cccc(Nc2ncc3ncn(C4CCN(C(=O)CCl)C4)c3n2)c1 (stereo not given) | -29% [6.25 µM] (active)
4 | CC(=S)Nc1ccccc1 | 103% (inactive)
5 | Fc1ccc2c(-c3cncn3CCc3ccccc3)c[nH]c2c1 | 85.8% (inactive)
6 | O=C1c2[nH]cc(CN[C@@H]3CCCN3)c2C(=O)c2c1c(O)c1ccccc1c2O | -73% (active)
7 | COc1cc(OC)c(/C=C/c2c3ccccc3cc[n+]2C)c(OC)c1 | -25.1% (active)
8 | COc1cc(C(=O)N2CCN(c3ccccc3OC)CC2)c(NC(=O)c2cnccn2)cc1OCc1ccccc1 | 47.5% (inactive)
9 | S=c1ssnc1-c1cc2ccccc2o1 | 78% (inactive)
10 | O=[N+]([O-])c1ccc2[nH]c(=S)n(/C=C(/c3ccc(Cl)cc3Cl)S(=O)(=O)Cc3ccc(Cl)cc3Cl)c2c1 | 101% (inactive)
11 | CCCN1C(=O)N(CCC)C2C1NC(=S)N2/N=C/C=C/c1ccccc1OC (stereo not given) | -42.1% (active)
12 | Cc1c(C(=O)OCCO)cc(-c2ccc(Cl)cc2)n1-c1ccc(Cl)cc1Cl | 59.7% (inactive)
13 | C=CCNC(=O)c1ccc(OC)cc1 | 87.7% (inactive)
14 | CC(C)c1ccc(NC(=O)Nc2ccc(NC(=O)c3ccccc3N)cc2)cc1 | 50.1% (inactive)
15 | N#Cc1ccc2nc[nH]c2c1 | 101% (inactive)
16 | N=C1c2nc3n(c2C(=O)c2nc4n(c21)CCCC4)CCCC3 | 96.3% (inactive)
17 | CC(CN1CCN(CC(C)Nc2ccnc3cc(Cl)ccc23)CC1)Nc1ccnc2cc(Cl)ccc12 (stereo not given) | 19.8% (inactive)
18 | N#CC1C(=O)NC(c2ccccc2[N+](=O)[O-])c2sc3c(F)cccc3c21 (stereo not given) | 82.3% (inactive)
19 | COc1ccc(S(=O)(=O)n2ccc(-c3ccc4c(c3)CCC(C)(C)O4)n2)cc1OC | 94.7% (inactive)
20 | C#CCCCCCCC[C@@H]1OC(=O)[C@H]([C@@H](C)CC)NC(=O)[C@@H]([C@@H](C)CC)NC(=O)CC(=O)[C@@H]1C | 107% (inactive)

Row | Compound | growth
21 | COc1ccc(C(=O)/C=C/c2ccc(C)cc2)cc1OC | 58.4% (inactive)
22 | O=C(/C=C/c1ccco1)Nc1ncc(Cc2ccc(F)cc2)s1 | -41.6% (active)
23 | O=C(/C(=C/c1ccc([N+](=O)[O-])cc1)c1ccccc1)c1ccccc1 | 16.9% (inactive)
24 | Cc1nc2cc(Nc3nc(Nc4ccc(F)cc4)nc(N4CCN(C)CC4)n3)ccc2n1Cc1ccccc1 | -56.9% (active)
25 | Cc1nc(-c2ccccc2)sc1CC#N | 93.9% (inactive)
26 | CC(C)(C)OC(=O)N1CCN(c2ccc(N)cc2)C(=O)C1 | 102% (inactive)
27 | CN1CCN(C(=O)OCc2nc3c(N4CCOCC4)nc(Cl)nc3n2C)CC1 | -53.4% (active)
28 | Cc1cc(Cc2cc(C)c(N)cc2N)c(N)cc1N | 85.6% (inactive)
29 | CC1(C)CC[C@]2(C(=O)O)CC[C@]3(C)[C@H](CC[C@@H]4[C@@]5(C)CCC(=O)C(C)(C)[C@@H]5CC[C@]43C)[C@H]2[C@H]1OC(=O)C(F)(F)F | -23.4% [100 µM] (active)
30 | CC(=O)Nc1ccc(/C=N/N2CCCCCC2)cc1 | 95.1% (inactive)
31 | COc1cc2c(cc1OC)C(=O)C(CC1CCN(C(=O)Nc3ccc(C)cc3)CC1)C2 (stereo not given) | 125% (inactive)
32 | O=C(Nc1ccc(F)cc1F)c1cc(Cl)ccc1O | -31.4% (active)
33 | COC(=O)CCC1=C(CC(=O)OC)C(C)=N/C1=C\c1[nH]c(-c2ccc[nH]2)cc1OC | 44.2% (inactive)
34 | Cc1csc(Nc2nc(-c3ccc(Cl)cc3)nc(C(Cl)(Cl)Cl)n2)n1 | 69.3% (inactive)
35 | COc1ccccc1NC(=O)COc1ccc(/C=C2/Oc3cc4occc4c(OC)c3C2=O)cc1OC | 87.5% (inactive)
36 | COc1ccc(Nc2ccnc(NCCCNc3ccnc4cc(Cl)ccc34)n2)cc1 | -68.6% (active)
37 | CC12CCC3C(CCC4CC(=O)/C(=C\O)CC43C)C1CCC(=O)O2 (stereo not given) | 111% (inactive)
38 | CCN(CC)CCSCCN(CC)CC | 100% (inactive)
39 | CCOC(=O)Nc1ccc2nc(Sc3ccc(Cl)cc3)sc2c1 | 10.1% (inactive)
40 | Cc1ccc(Nc2cc(C)nc(NCCCNc3ccnc4cc(Cl)ccc34)n2)cc1 | -73% (active)
